Experimental data as given in PubChem BioAssay (NCI).
About 83,000 compounds went through this panel and 20% of them were active in at least one assay; those are over-represented in the sample as a whole.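 The test compound was applied at a single concentration to cells in 96-well plates for 48 hours, and percent growth was recorded.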 Active and inactive are the calls of the source. Rule for the calls: active = growth percent below 10; inactive = the rest.

System: HL-60(TB) leukemia
Experiment: NCI-60 one-dose screen, 48 h (100 = growth as untreated, 0 = no growth, -100 = all killed)
Settings: 10 µM unless noted

| Compound | growth |
| --- | --- |
| CC(=O)NCC(=O)N1[C@@H]2CC[C@H]1c1ccc(Nc3ncc(C(F)(F)F)c(NC4CCC4)n3)cc12 | 11.8% [2.5 µM] (inactive) |
| O=C(/C=C/CN1CCOCC1)Nc1cc2c(Nc3ccc(F)c(Cl)c3F)ncnc2cc1OCCOC(F)F | 76.9% (inactive) |
| COc1cc2nc(Cl)nc(NCCO)c2cc1OC | 104% (inactive) |
| COc1cc(Cl)cc(-c2nn(C(=O)NCCN3CCOCC3)cc2-c2ccncc2)c1 | 55.7% (inactive) |
| Nc1nc2c(c3ncccc13)C(c1ccc(Cl)c(Cl)c1)Cc1ncccc1-2 (stereo not drawn) | -7.14% (active) |
| O=S(=O)(NCCNc1cc(-c2cn(-c3ccccc3)nc2-c2cccc(O)c2)ccn1)c1ccc(Cl)cc1 | 15.3% (inactive) |
| O=C(NCCc1ccccc1)/C(=C\c1ccc(Cl)cc1Cl)NC(=O)c1ccccc1 | 112% (inactive) |
| COc1ccc(/C(C)=C(/c2ccc(OCCCN(C)C)cc2)c2ccc(OC(=O)Cc3ccccc3)cc2)cc1 | 72% (inactive) |
| CC(=O)NC1C(O[C@H]2C[C@H]3[C@@H]4CC=C5C[C@@H](O)CC[C@]5(C)[C@H]4CC[C@]3(C)[C@H]2[C@H](C)C(=O)CCC(C)C)OCC(O)C1O (stereo partly drawn) | 10.1% (inactive) |
| N=C(N)c1ccc(-c2ccc(-c3cc(F)cc(F)c3)o2)nc1 | 97.7% (inactive) |
| COc1cc(NC(C)CCCN2C(=O)c3ccccc3C2=O)c2ncccc2c1OC (stereo not drawn) | -96.9% (active) |
| CCCOC(=O)C1c2cc3c(cc2CC(C)C1C(=O)OCCC)OCO3 (stereo not drawn) | 111% (inactive) |
| Cc1ccc(Nc2cc(N)nc(N)n2)cc1Cl | 98.7% (inactive) |
